Assay results taken from PubChem BioAssay (NCATS).
Active and inactive are the calls of the source. Calls come from the whole dose curve; as a rule, active = well fitted curve in the direction sought with a large enough effect; inconclusive = small, poorly fitted or top-dose-only effect, or another doubt; inactive = no such curve, though single readings can be large or run the other way.

Molecular target: Alpha-galactosidase (Coffea arabica) (UniProt Q42656)
Experiment: Counterscreen for Glucocerebrosidase Inhibitors: qHTS Assay for Coffee Bean alpha-Galactosidase at pH 4.5 (AID 957)
Details: purified coffee bean alpha-galactosidase, fluorogenic substrate; series mostly up to 76.9 µM
Outline: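 AC50 values derive from Hill-equation modeling of concentration-response data, normalized to no-enzyme and full-activity controls. The pH 4.5 citrate assay used 2 nM coffee bean enzyme and 80 uM fluorogenic substrate for 20 min.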

Chain of Alpha-galactosidase (Coffea arabica) (Q42656 whole entry, looked up): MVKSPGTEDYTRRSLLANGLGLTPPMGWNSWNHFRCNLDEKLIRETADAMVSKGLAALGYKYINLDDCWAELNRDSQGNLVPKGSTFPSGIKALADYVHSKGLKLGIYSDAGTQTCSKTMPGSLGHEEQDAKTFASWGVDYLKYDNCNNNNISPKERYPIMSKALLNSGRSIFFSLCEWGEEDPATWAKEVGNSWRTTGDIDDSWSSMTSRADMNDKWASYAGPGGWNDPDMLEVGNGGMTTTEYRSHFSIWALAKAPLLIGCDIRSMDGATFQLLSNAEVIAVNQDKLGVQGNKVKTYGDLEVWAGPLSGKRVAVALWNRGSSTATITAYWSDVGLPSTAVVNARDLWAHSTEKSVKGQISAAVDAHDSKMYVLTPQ

| SMILES | outcome |
| --- | --- |
| CC(C)C(=O)Nc1ccc([N+](=O)[O-])c(C(F)(F)F)c1 | inactive |
| CCCC(CCC)C(=O)O | inactive |
| COC(=O)Nc1nc2ccc(C(=O)c3cccs3)cc2[nH]1 | inactive |
| CC[N+](CC)(CC)CC | inactive |
| CN1CCN(CCCN2c3ccccc3Sc3ccc(Cl)cc32)CC1 | inactive |
| O=c1n(CCCN2CCN(c3cccc(Cl)c3)CC2)nc2ccccn12 | inactive |
| CN(C)CC/C=C1\c2ccccc2COc2ccccc21 | inactive |
| Nc1nc2c(ncn2COC(CO)CO)c(=O)[nH]1 | inactive |
| CN(C)C(=O)C(CCN1CCC(O)(c2ccc(Cl)cc2)CC1)(c1ccccc1)c1ccccc1 | inactive |
| O=C1NC(=O)C(c2ccccc2)(c2ccccc2)N1 | inactive |
| C[C@](N)(Cc1ccc(O)c(O)c1)C(=O)O | inactive |
| CCN(CC)CCNC(=O)c1cc(Cl)c(N)cc1OC | inactive |
| CC(C)OC(=O)C(C)(C)Oc1ccc(C(=O)c2ccc(Cl)cc2)cc1 | inactive |
| CCCCc1oc2ccccc2c1C(=O)c1cc(I)c(OCCN(CC)CC)c(I)c1 | inactive |
| COC(=O)[C@H]1[C@H]2C[C@@H]3c4[nH]c5cc(OC)ccc5c4CCN3C[C@H]2C[C@@H](OC(=O)c2cc(OC)c(OC)c(OC)c2)[C@@H]1OC | inactive |
| Cc1ccc(S(=O)(=O)NC(=O)NN2CCCCCC2)cc1 | inactive |

| SMILES | outcome |
| --- | --- |
| CN(C)CCC[C@@]1(c2ccc(F)cc2)OCc2cc(C#N)ccc21 | inactive |
| Cn1ccc2cc3c(cc21)CCN3C(=O)Nc1cccnc1 | inactive |
| CNCCCN1c2ccccc2CCc2ccccc21 | inactive |
| CCOC(=O)c1ncn2c1CN(C)C(=O)c1cc(F)ccc1-2 | inactive |
| NS(=O)(=O)Cc1noc2ccccc12 | inactive |
| Cn1cnc([N+](=O)[O-])c1Sc1ncnc2nc[nH]c12 | inactive |
| CNCCCC1c2ccccc2C=Cc2ccccc21 | inactive |
| CC1(C)NC(=O)N(c2ccc([N+](=O)[O-])c(C(F)(F)F)c2)C1=O | inactive |
| O=C(c1ccc(OCCN2CCCCC2)cc1)c1c(-c2ccc(O)cc2)sc2cc(O)ccc12 | inactive |
| COc1ccc(Cl)cc1C(=O)NCCc1ccc(S(=O)(=O)NC(=O)NC2CCCCC2)cc1 | inactive |
| O=C1CCc2cc(OCCCCc3nnnn3C3CCCCC3)ccc2N1 | inactive |
| CCOC(=O)N1CCC(=C2c3ccc(Cl)cc3CCc3cccnc32)CC1 | inactive |
| CC(C)NCC(O)COc1cccc2[nH]ccc12 (stereo unspecified) | inactive |
| NNCCc1ccccc1 | inactive |
| CN1CCN(CCCN2c3ccccc3Sc3ccc(C(F)(F)F)cc32)CC1 | inactive |
